Rows were chosen to be rich in hits. Some 3.5% of all compounds tested hit in one or more screens of this group.
ERa coact inh: ER-alpha (human) coactivator binding inhibition; P03372; TR-FRET ER-alpha LBD / SRC-1 peptide, estradiol-bound; inhibition, % at 25.6 µM; 86,000 compounds, 1.7% hits; in the data active = inhibition above about 50%
Smad3 FoxH1 inh: blocks human Smad3 binding to FoxH1 peptide | P84022 | inhibition, % at 25 µM | 88,000 compounds, 0.29% hits | TR-FRET Smad3/Dy647-FoxH1 peptide binding, europium anti-His;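 active = compounds that reduce the energy-transfer binding signal between the protein and its labelled peptide by more than half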
ERa coact pot: ER-alpha (human) coactivator binding potentiation; TR-FRET ERalpha-LBD/SRC-Cy5 coactivator binding, 2 h; 100 = basal binding, no effect; 86,000 compounds, 1.3% hits; AID 639; coactivator binding (% of control), % at 25.6 µM; in the data active = activity above about 200%;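 also: binding measured in presence of low estradiol as agonist stimulus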
MT1-MMP txn act: MT1-MMP promoter transcription activation | 86,000 compounds, 0.16% hits | activation factor at 10 µM | AID 750 | HT1080 MT1-MMP promoter luciferase reporter, luminescence, overnight; stronger effect = higher value;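 active = activation factor of at least 2 for MT1-MMP transcription at 10 µM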
ERb SRC1 inh: blocks coactivator binding to human estrogen receptor beta | Q92731 | TR-FRET ER-beta LBD / SRC1-Cy5 peptide binding; receptor agonist-loaded with 1 µM estradiol | inhibition, % at 25.6 µM | 86,000 compounds, 1.3% hits | AID 633;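 active = compounds whose percent inhibition of the receptor-coactivator binding signal exceeds about 50% in the single-dose screen, limit read from the data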
MMP13 inh: blocks human MMP13 activity | P45452 | MMP-13 fTHP FRET cleavage, Mca fluorescence | inhibition, % at 4 µM | 65,000 compounds, 0.07% hits;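 active = inhibition above the mean of compound-free control plate wells plus 3 SD, cut at about 14% in these data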
Numbers stand for hits; – = inactive; · = no result shown; [ ] = dose if it differs, or a comment.

SMILES	ERa coact inh	Smad3 FoxH1 inh	ERa coact pot	MT1-MMP txn act	ERb SRC1 inh	MMP13 inh
COC(=O)/C=c1/sc2nc3ccccc3n2c1=O	–	–	–	–	–	–
Cn1c(=O)oc2ccc(C(=O)CSc3nnnn3-c3ccccc3)cc21	–	–	284[fluorescence artefact?]	–	–	–
Nc1ccc2nc(-c3ccccn3)[nH]c2c1	97[fluorescence artefact?]	–	–	–	76[fluorescence artefact?]	·
COC(=O)c1ccccc1NC(=O)NCc1ccco1	–	–	–	–	–	–
CCOC(=O)C1=C(N)n2c(s/c(=C\c3cccnc3)c2=O)=C(C(=O)OC)C1c1cccnc1 (centres undefined)	72[fluorescence artefact?]	–	266[fluorescence artefact?]	–	–	–
Cc1ccc(S(=O)(=O)N2CCC(C(=O)N[C@H](C(=O)NCc3ccco3)C(C)C)CC2)cc1	57[fluorescence artefact?]	–	–	–	50[fluorescence artefact?]	–
N=c1c(C(=O)NCc2ccc(F)cc2)cc2c(=O)n3ccccc3nc2n1Cc1ccco1	·	·	·	–	·	–
CCOc1ccc2[nH]c(=O)c(CN(Cc3ccc(C)cc3)C(=O)N3CCCC3)cc2c1	–	–	–	–	–	–
CCNC(=O)c1c(NC(=O)C2COc3ccccc3O2)sc2c1CCCC2 (centres undefined)	–	–	–	–	–	·
Cc1cc(F)ccc1NCc1cccnc1	–	–	–	–	–	·
N=c1c(C(=O)NCc2ccccc2)cc2c(=O)n3ccccc3nc2n1Cc1ccco1	71[fluorescence artefact?]	–	–	–	–	–
CCN(CC(=O)NC1CCCC1)S(=O)(=O)c1ccc(C)cc1	95[fluorescence artefact?]	–	–	–	–	–
CC1(C)Cc2ccccc2-c2nnnn21	–	–	–	–	97[fluorescence artefact?]	–
Cc1ccc(CNC(=O)c2cc3c(=O)n4ccccc4nc3n(Cc3ccco3)c2=N)cc1	82[fluorescence artefact?]	–	–	–	55[fluorescence artefact?]	–
Cn1c(=O)c2cc(S(=O)(=O)N3CCN(c4cccc(C(F)(F)F)c4)CC3)ccc2n(C)c1=O	–	–	–	·	–	–
COCCNS(=O)(=O)c1cc(-c2nn(C)c(=O)c3ccccc23)ccc1C	–	–	–	–	–	–
O=C(Nc1nnc(-c2ccco2)s1)C1CCCCC1	–	–	–	–	–	–
Cc1occc1C(=O)NCc1cccc(CNC(=O)c2ccoc2C)c1	65	–	–	–	–	–
CC(=O)N(C(C)=O)c1ccc2nc(C)[nH]c(=O)c2c1	–	–	576.7[fluorescence artefact?]	–	–	–
CC(=O)N1CN(C2CCS(=O)(=O)C2)Cc2c1sc1c2CCCC1 (centres undefined)	–	–	–	–	–	–
O=C(CSCc1n[nH]c(=O)[nH]1)NCCOc1cccc(Oc2ccccc2)c1	–	–	–	–	–	15
NC(=O)CSc1nc2ccccc2n1-c1ccccc1	–	–	–	–	–	–
O=C1CCCCCC1C1(O)C(=O)Nc2ccc(Br)cc21 (centres undefined)	·	·	·	–	·	–
Cc1ccc(C(=O)NCCN(C)C)cc1C	–	–	–	–	–	·
N/C(COc1ccc(F)cc1)=N\NC(=O)c1cccnc1Oc1ccccc1	–	–	–	–	–	·
SMILES	ERa coact inh	Smad3 FoxH1 inh	ERa coact pot	MT1-MMP txn act	ERb SRC1 inh	MMP13 inh
CC1CCCC(NC(=O)CC2Nc3ccccc3NC2=O)C1C (centres undefined)	–	–	–	–	–	–
CCOC(=O)N1CCN(C(=O)CSc2nnc(-c3ccccc3OC)o2)CC1	–	–	–	–	–	–
Cc1ccc(-c2csc3ncn(CC(=O)N4CCOCC4)c(=O)c23)cc1C	–	–	–	·	78[fluorescence artefact?]	·
Cc1[nH]n(-c2ccccc2)c(=O)c1/C=N/n1c(C)nc2ccccc2c1=O	–	–	–	–	–	·
COc1ccc(-n2nnnc2SCC(=O)c2ccc3c(c2)OCCO3)cc1	–	–	307[fluorescence artefact?]	–	–	·
Cc1cc(NC(=O)CSc2nnc(COc3ccccc3)n2Cc2ccco2)no1	–	–	–	–	–	–
COC(=O)CN1C(=O)CC(C)(C)Sc2ccccc21	–	–	–	–	–	–
O=C(NCC1CCCO1)NC1CCCCC1 (centres undefined)	–	–	–	–	–	·
O=c1oc2c(O)c(O)cc3c(=O)oc4c(O)c(O)cc1c4c23	93.9[fluorescence artefact?]	97.6	–	–	97.9[fluorescence artefact?]	·
O=C(O)[C@@H](c1ccccc1)N1Cc2ccccc2C1=O	–	–	597[fluorescence artefact?]	–	–	–
CCN(CC)S(=O)(=O)c1ccc(S(=O)(=O)Nc2ccc(C(=O)N3CCCC3)cc2)cc1	–	–	–	–	–	–
CCC(=O)N1CCn2c1nc1ccccc12	–	–	–	–	55[fluorescence artefact?]	·

Source: PubChem BioAssay (several laboratories)
